In the experiment the target is pT7_6His-AlfaTag-HOXD13 (human, UniProt P35453 263-343). The experiment is described as follows: PADIT-seq. As to conditions: dsDNA, one strand shown.
Sequence of pT7_6His-AlfaTag-HOXD13 (P35453 263-343): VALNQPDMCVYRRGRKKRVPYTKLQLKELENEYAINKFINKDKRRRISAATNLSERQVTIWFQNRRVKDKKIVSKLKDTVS

Sequence “CTCGAGGATATCAAGATCTGGCCTCGGCGCGGAAGCGGGAACCTCTAGCTAGCCGACTCACTATAGGGATAATCGCCCTGAGCAAAGACC” came in with a binding signal of -0.566 ± 0.121 log2FC. The figure for “CTCGAGGATATCAAGATCTGGCCTCGGCCGCCCATTAGGAACCTCTAGCTAGCCGACTCACTATAGGGATAATCGCCCTGAGCAAAGACC” is -0.218 ± 0.102 log2FC; for “CTCGAGGATATCAAGATCTGGCCTCGGCATTTTAGGAGGAACCTCTAGCTAGCCGACTCACTATAGGGATAATCGCCCTGAGCAAAGACC” it is 1.62 ± 0.0831 log2FC. “CTCGAGGATATCAAGATCTGGCCTCGGCTCGTTAAAAGGAACCTCTAGCTAGCCGACTCACTATAGGGATAATCGCCCTGAGCAAAGACC” yielded a binding signal of 3.05 ± 0.0768 log2FC.

The sequence “CTCGAGGATATCAAGATCTGGCCTCGGCTTTTTACACGGAACCTCTAGCTAGCCGACTCACTATAGGGATAATCGCCCTGAGCAAAGACC” came in with a binding signal of 2.25 ± 0.079 log2FC.

Take “CTCGAGGATATCAAGATCTGGCCTCGGCTTTTTAGCTGGAACCTCTAGCTAGCCGACTCACTATAGGGATAATCGCCCTGAGCAAAGACC”: the binding signal was -0.298 ± 0.114 log2FC.

Sequence “CTCGAGGATATCAAGATCTGGCCTCGGCGTTTTAACTGGAACCTCTAGCTAGCCGACTCACTATAGGGATAATCGCCCTGAGCAAAGACC” displayed a binding signal of 1.39 ± 0.0832 log2FC. With “CTCGAGGATATCAAGATCTGGCCTCGGCGTTTTAAGAGGAACCTCTAGCTAGCCGACTCACTATAGGGATAATCGCCCTGAGCAAAGACC”, the binding signal was found to be 2.61 ± 0.088 log2FC. “CTCGAGGATATCAAGATCTGGCCTCGGCGCCCTAAAAGGAACCTCTAGCTAGCCGACTCACTATAGGGATAATCGCCCTGAGCAAAGACC” registered a binding signal of 0.248 ± 0.0833 log2FC. “CTCGAGGATATCAAGATCTGGCCTCGGCAAGGTAAAAGGAACCTCTAGCTAGCCGACTCACTATAGGGATAATCGCCCTGAGCAAAGACC” gave a binding signal of -0.357 ± 0.0936 log2FC.

The record behind these values is paper doi:10.1101/2024.03.05.583629.
